# Experimental data from PubChem BioAssay (EPA / NIEHS).
# Several values for one entry are separate records, joined by “and”; a condition that tells them apart may be missing. Identical values can stand only once. Records with an inconclusive call do not appear. Some structures have more than one record in an assay (separate samples or runs), and their calls can disagree. Activity calls are given as the source filed them. The calls were made as follows: active = hit-call score of the fitted dose curve at least 0.9, where 1 is the maximum; inconclusive = response in the unintended direction; inactive = score below 0.9.
# Columns and labels:
# [1] = read-out: HMG-CoA synthase (HMGCS2), HMGCS2 (gene 3158); experiment: CLD_HMGCS2_24hr: CellzDirect (CLD) Gene Expression Assay for HMG-CoA synthase (HMGCS2) at 24 hours (AID 2283691)
# How it was run: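 qNPA with S1 nuclease digestion and chemiluminescent detection gave HMGCS2 transcript levels, fitted upward against 0.2% DMSO vehicle. Cultured human hepatocytes (two donors) received fresh compound daily and were harvested at 24 h; phase-contrast morphology flagged cytotoxicity.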
# [2] = read-out: alkyl and aryl transferase (GSTA2), GSTA2 (gene 2939); experiment: CLD_GSTA2_24hr: CellzDirect (CLD) Gene Expression Assay for alkyl and aryl transferase (GSTA2) at 24 hours (AID 2283693)
# How it was run: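 GSTA2 transcript levels were quantified by quantitative nuclease protection assay in primary human hepatocytes 24 h after daily dosing with fresh solutions at multiple concentrations; 0.2% DMSO vehicle as baseline, cytotoxicity flagged morphologically.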
# [3] = read-out: sulfotransferase (SULT2A), SULT2A1 (gene 6822); experiment: CLD_SULT2A_24hr: CellzDirect (CLD) Gene Expression Assay for sulfotransferase (SULT2A) at 24 hours (AID 2283694)
# How it was run: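 mRNA is measured by qNPA: probe hybridisation, S1 nuclease digestion, chemiluminescence, in lysates from human primary hepatocytes harvested 24 h after daily dosing. Vehicle was 0.2% DMSO. Phase-contrast microscopy flagged cytotoxicity (yes/no).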
# [4] = read-out: ABC Transporter (ABCB11), ABCB11 (gene 8647); experiment: CLD_ABCB11_48hr: CellzDirect (CLD) Gene Expression Assay for ABC Transporter (ABCB11) at 48 hours (AID 2283697)
# How it was run: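 Induction of ABCB11 mRNA relative to 0.2% DMSO, measured at 48 h by qNPA chemiluminescence. Cultured human hepatocytes (two donors) received fresh dosing solutions at several concentrations on two consecutive days.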
# [5] = read-out: Cytochrome P450 3A4 (Homo sapiens) (UniProt P08684); experiment: CLD_CYP3A4_48hr: CellzDirect (CLD) Gene Expression Assay for xenobiotic metabolism (CYP3A4) at 48 hours (AID 2283698)
# How it was run: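 CYP3A4 induction read by qNPA chemiluminescence after 48 h, with fresh dosing solutions on consecutive days, in cultured human hepatocytes (two donors). Vehicle 0.2% DMSO as baseline; microscopy-based cytotoxicity annotated yes/no alongside data.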
# [6] = read-out: Cytochrome P450 2B6 (Homo sapiens) (UniProt P20813); experiment: CLD_CYP2B6_48hr: CellzDirect (CLD) Gene Expression Assay for xenobiotic metabolism (CYP2B6) at 48 hours (AID 2283699);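 also: actives raise transcript level above DMSO so potency reflects induction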
# How it was run: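 CYP2B6 transcript induction, read by quantitative nuclease protection (S1 digestion, chemiluminescent detection) 48 h after dosing, is fitted upward against 0.2% DMSO. Cultured human liver primary cells, two donor preparations, received fresh chemical daily over multiple concentrations.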
# [7] = read-out: Glyceraldehyde-3-phosphate dehydrogenase (Homo sapiens) (UniProt P04406); experiment: CLD_GAPDH_24hr: CellzDirect (CLD) Gene Expression Assay for Baseline Control (Glyceraldehyde 3-phosphate dehydrogenase) at 24 hours (AID 2283692)
# How it was run: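 GAPDH baseline-control readout: qNPA chemiluminescent mRNA signal in human primary hepatocytes harvested 24 h after daily dosing, normalised to 0.2% DMSO with positive fitting direction; cytotoxicity annotated by phase-contrast morphology.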
# [8] = read-out: ABC Transporter (ABCB1), ABCB1 (gene 5243); experiment: CLD_ABCB1_48hr: CellzDirect (CLD) Gene Expression Assay for ABC Transporter (ABCB1) at 48 hours (AID 2283695)
# How it was run: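 ABCB1 mRNA was measured by quantitative nuclease protection assay (chemiluminescence) 48 h after dosing. Human hepatocyte cultures from two separate donors received fresh dosing solutions daily for two days, with 0.2% DMSO as vehicle. Positive-direction fit against DMSO.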
# [9] = read-out: glucuronosyltransferase (UGT1A1), UGT1A1 (gene 54658); experiment: CLD_UGT1A1_24hr: CellzDirect (CLD) Gene Expression Assay for glucuronosyltransferase (UGT1A1) at 24 hours (AID 2283696)
# How it was run: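 UGT1A1 transcript induction was measured by quantitative nuclease protection assay (chemiluminescence) in human hepatocyte cultures 24 h after daily fresh dosing, with 0.2% DMSO as vehicle and baseline.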
# [10] = read-out: xenobiotic metabolism (CYP1A2), CYP1A2 (gene 1544); experiment: CLD_CYP1A2_48hr: CellzDirect (CLD) Gene Expression Assay for xenobiotic metabolism (CYP1A2) at 48 hours (AID 2283703)
# How it was run: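 Cytotoxicity was flagged yes/no from morphology, while CYP1A2 transcript induction was detected by qNPA chemiluminescence after a 48-hour exposure. Human primary hepatocyte cultures from separate donors received fresh dosing solutions daily over two days, with 0.2% DMSO as vehicle and baseline.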
# Chain of Cytochrome P450 3A4 (Homo sapiens) (P08684 whole entry, looked up): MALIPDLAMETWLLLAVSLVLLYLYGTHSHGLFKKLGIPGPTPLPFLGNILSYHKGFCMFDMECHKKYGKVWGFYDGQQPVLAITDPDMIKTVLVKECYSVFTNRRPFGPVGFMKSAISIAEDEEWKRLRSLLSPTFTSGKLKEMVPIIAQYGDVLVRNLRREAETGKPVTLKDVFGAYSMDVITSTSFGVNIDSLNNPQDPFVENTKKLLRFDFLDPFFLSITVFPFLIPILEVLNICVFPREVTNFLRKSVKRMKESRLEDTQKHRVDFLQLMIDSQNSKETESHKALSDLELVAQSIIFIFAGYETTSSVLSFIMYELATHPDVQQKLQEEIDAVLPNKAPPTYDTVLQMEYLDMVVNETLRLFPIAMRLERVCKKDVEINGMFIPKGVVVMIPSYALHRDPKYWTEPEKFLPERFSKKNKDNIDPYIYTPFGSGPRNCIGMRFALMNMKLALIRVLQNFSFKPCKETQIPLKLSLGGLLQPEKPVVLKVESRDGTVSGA
# Chain of Glyceraldehyde-3-phosphate dehydrogenase (Homo sapiens) (P04406 whole entry, looked up): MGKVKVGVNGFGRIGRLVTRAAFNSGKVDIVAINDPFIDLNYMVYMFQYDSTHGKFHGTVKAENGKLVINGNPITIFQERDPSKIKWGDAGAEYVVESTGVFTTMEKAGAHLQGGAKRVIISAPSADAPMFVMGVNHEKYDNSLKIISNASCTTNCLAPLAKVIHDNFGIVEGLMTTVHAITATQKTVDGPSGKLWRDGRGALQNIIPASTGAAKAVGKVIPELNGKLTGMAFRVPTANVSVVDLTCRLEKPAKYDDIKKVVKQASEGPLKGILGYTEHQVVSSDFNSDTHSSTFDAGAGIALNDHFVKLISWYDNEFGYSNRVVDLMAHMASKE
smiles,measurement,setting,value
O=C(O)c1nc(Cl)ccc1Cl,outcome,[1],inactive
same,outcome,[2],inactive
same,outcome,[3],inactive
same,AC50,[4],6.55 µM (active)
same,outcome,[5],inactive
same,AC50,[6],4.4 µM (active)
N#CC(CCc1ccc(Cl)cc1)(Cn1cncn1)c1ccccc1 (stereo not given),outcome,[7],inactive
same,outcome,[2],inactive
same,outcome,[3],inactive
same,outcome,[8],inactive
same,AC50,[5],736 nM (active)
same,AC50,[6],0.434 µM (active)
CNC(=S)S,outcome,[7],inactive
same,outcome,[3],inactive
C=CCC1=C(C)C(OC(=O)C2C(C=C(C)C)C2(C)C)CC1=O (stereo not given),outcome,[7],inactive
same,outcome,[2],inactive
same,outcome,[8],inactive
same,AC50,[6],12.8 µM (active)
COC(=O)c1ccccc1C(=O)OC,outcome,[7],inactive
same,outcome,[2],inactive
same,outcome,[3],inactive
same,outcome,[8],inactive
same,outcome,[9],inactive
same,outcome,[4],inactive
same,outcome,[5],inactive
same,outcome,[6],inactive
same,outcome,[10],inactive
COC(=O)C(C)Oc1ccc(Oc2ccc(Cl)cc2Cl)cc1 (stereo not given),outcome,[1],inactive
same,outcome,[7],inactive
same,outcome,[2],inactive
same,outcome,[3],inactive
same,outcome,[8],inactive
same,outcome,[9],inactive
same,outcome,[4],inactive
same,outcome,[5],inactive
same,AC50,[6],20 µM (active)
same,outcome,[6],inactive
Oc1ccccc1-c1ccccc1,outcome,[1],inactive
same,outcome,[7],inactive
same,outcome,[2],inactive
same,outcome,[9],inactive
same,outcome,[4],inactive
same,outcome,[5],inactive
same,AC50,[6],8.64 µM (active)
CS/C(C)=N/OC(=O)N(C)SN(C)C(=O)O/N=C(\C)SC,outcome,[1],inactive
same,outcome,[2],inactive
same,outcome,[8],inactive
same,outcome,[9],inactive
same,outcome,[4],inactive
CC(Oc1ccc(Cl)cc1Cl)C(=O)O (stereo not given),outcome,[7],inactive
same,outcome,[2],inactive
same,outcome,[9],inactive
same,outcome,[5],inactive
same,outcome,[6],inactive
C=CC1(C)OC(=O)N(c2cc(Cl)cc(Cl)c2)C1=O (stereo not given),outcome,[1],inactive
same,outcome,[7],inactive
same,outcome,[3],inactive
same,outcome,[8],inactive
same,outcome,[9],inactive
same,outcome,[6],inactive
CCCCNC(=O)n1c(NC(=O)OC)nc2ccccc21,outcome,[7],inactive
same,outcome,[2],inactive
same,outcome,[8],inactive
same,outcome,[9],inactive
CCCCNC(=O)OCC#CI,outcome,[1],inactive
same,outcome,[7],inactive
same,outcome,[2],inactive
same,outcome,[3],inactive
same,outcome,[8],inactive
same,outcome,[9],inactive
same,outcome,[5],inactive
same,outcome,[6],inactive
Cc1ccc(-c2c(Cl)nc(C#N)n2S(=O)(=O)N(C)C)cc1,outcome,[7],inactive
same,outcome,[2],inactive
same,outcome,[3],inactive
same,outcome,[8],inactive
same,outcome,[9],inactive
COc1nc(C)nc(NC(=O)NS(=O)(=O)c2ccccc2CCC(F)(F)F)n1,outcome,[1],inactive
same,outcome,[7],inactive
same,outcome,[2],inactive
same,outcome,[3],inactive
same,outcome,[8],inactive
same,outcome,[9],inactive
same,outcome,[4],inactive
same,AC50,[5],20 µM (active) and 4.16 µM (active) and 3.34 µM (active)
same,AC50,[6],2.5 µM (active) and 990 nM (active) and 836 nM (active)
CCCCC(CC)COC(=O)c1ccccc1C(=O)OCC(CC)CCCC (stereo not given),outcome,[7],inactive
same,outcome,[2],inactive
same,outcome,[3],inactive
same,outcome,[8],inactive
same,outcome,[9],inactive
same,outcome,[5],inactive
same,outcome,[6],inactive
COc1nc(C)nc(NC(=O)NS(=O)(=O)c2ccccc2Cl)n1,outcome,[7],inactive
same,outcome,[2],inactive
same,outcome,[3],inactive
same,outcome,[8],inactive
same,outcome,[9],inactive
same,outcome,[4],inactive
same,outcome,[5],inactive
same,outcome,[6],inactive
Cc1cc(Cl)ccc1OCC(=O)O,outcome,[1],inactive
same,outcome,[8],inactive
same,outcome,[9],inactive
same,outcome,[5],inactive
same,outcome,[6],inactive
same,outcome,[10],inactive
CN(C)C(=S)SSC(=S)N(C)C,outcome,[7],inactive
same,outcome,[2],inactive
same,outcome,[4],inactive
same,outcome,[6],inactive
same,AC50,[10],34 µM (active)
CCCCOC(=O)c1ccccc1C(=O)OCCCC,outcome,[1],inactive
same,outcome,[7],inactive
same,outcome,[2],inactive
same,outcome,[3],inactive
same,outcome,[8],inactive
same,outcome,[9],inactive
same,outcome,[5],inactive
same,outcome,[6],inactive
O=C(O)COc1nc(Cl)c(Cl)cc1Cl,outcome,[1],inactive
same,outcome,[7],inactive
same,outcome,[3],inactive
same,outcome,[8],inactive
same,outcome,[9],inactive
same,outcome,[6],inactive
N#Cc1cc(Br)c(O)c(Br)c1,outcome,[7],inactive
same,outcome,[2],inactive
same,outcome,[3],inactive
same,outcome,[8],inactive
same,outcome,[9],inactive
CC(C)C1(C)N=C(c2nc3ccccc3cc2C(=O)O)NC1=O (stereo not given),outcome,[1],inactive
same,outcome,[7],inactive
same,outcome,[2],inactive
same,outcome,[8],inactive
same,outcome,[9],inactive
same,outcome,[5],inactive
same,AC50,[6],0.000357 µM (active)
same,outcome,[10],inactive
COP(=S)(OC)Oc1nc(Cl)c(Cl)cc1Cl,outcome,[1],inactive
same,outcome,[7],inactive
same,outcome,[2],inactive
same,outcome,[3],inactive
same,outcome,[8],inactive
same,outcome,[9],inactive
same,outcome,[5],inactive
same,AC50,[6],7.69 µM (active)
same,AC50,[10],5.26 µM (active)
CCOC(=O)CC(SP(=S)(OC)OC)C(=O)OCC (stereo not given),outcome,[1],inactive
same,outcome,[2],inactive
same,outcome,[3],inactive
same,outcome,[8],inactive
same,outcome,[9],inactive
same,outcome,[5],inactive
same,outcome,[6],inactive
